{"source": "PubChem BioAssay (NCI)", "test_in_all_cases": "NCI-60 one-dose screen, 48 h (100 = growth as untreated, 0 = no growth, -100 = all killed)", "details_in_all_cases": "10 µM unless noted", "key": {"SK-MEL-2 melanoma": {"system": "SK-MEL-2 melanoma"}, "EKVX NSCLC": {"system": "EKVX NSCLC"}, "UO-31 renal": {"system": "UO-31 renal"}, "TK-10 renal": {"system": "TK-10 renal"}, "ACHN renal": {"system": "ACHN renal"}, "A498 renal": {"system": "A498 renal"}, "CCRF-CEM leukemia": {"system": "CCRF-CEM leukemia"}, "MOLT-4 leukemia": {"system": "MOLT-4 leukemia"}, "SR leukemia": {"system": "SR leukemia"}, "SN12C renal": {"system": "SN12C renal"}}, "note": "This is part of a sample that, as a whole, favours compounds with a hit. Of some 83,000 tested, about 20% had one in any assay.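 Activity criterion: percent growth below 10, measured after cells in 96-well plates were exposed to a single compound concentration for 48 hours.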 Unmarked numbers belong to inactive results. Calls of active or inactive are those of the source."}
{"compound": "O=[N+]([O-])c1ccc(Oc2ccc(-c3ccccc3)cc2)cc1", "values": [{"measurement": "growth", "setting": "SK-MEL-2 melanoma", "result": 103, "unit": "%"}, {"measurement": "growth", "setting": "EKVX NSCLC", "result": 85.1, "unit": "%"}, {"measurement": "growth", "setting": "UO-31 renal", "result": 79.5, "unit": "%"}, {"measurement": "growth", "setting": "TK-10 renal", "result": 88.5, "unit": "%"}, {"measurement": "growth", "setting": "ACHN renal", "result": 101, "unit": "%"}, {"measurement": "growth", "setting": "A498 renal", "result": 84.5, "unit": "%"}, {"measurement": "growth", "setting": "CCRF-CEM leukemia", "result": 78.3, "unit": "%"}, {"measurement": "growth", "setting": "MOLT-4 leukemia", "result": 70.4, "unit": "%"}, {"measurement": "growth", "setting": "SR leukemia", "result": 77.8, "unit": "%"}]}
{"compound": "COc1ccc(NC(=O)c2sc3nc(C)c(C(C)=O)cc3c2N)cc1", "values": [{"measurement": "growth", "setting": "SK-MEL-2 melanoma", "result": 98.5, "unit": "%"}, {"measurement": "growth", "setting": "EKVX NSCLC", "result": 97.2, "unit": "%"}, {"measurement": "growth", "setting": "UO-31 renal", "result": 105, "unit": "%"}, {"measurement": "growth", "setting": "TK-10 renal", "result": 75.2, "unit": "%"}, {"measurement": "growth", "setting": "ACHN renal", "result": 95.3, "unit": "%"}, {"measurement": "growth", "setting": "A498 renal", "result": 71.1, "unit": "%"}, {"measurement": "growth", "setting": "CCRF-CEM leukemia", "result": 92.2, "unit": "%"}, {"measurement": "growth", "setting": "MOLT-4 leukemia", "result": 84.9, "unit": "%"}, {"measurement": "growth", "setting": "SR leukemia", "result": 84.3, "unit": "%"}]}
{"compound": "Cc1ccc(C(=O)/C(=C/c2ccc([N+](=O)[O-])cc2)S(=O)Cc2ccccc2)cc1", "note": "(stereo not drawn)", "values": [{"measurement": "growth", "setting": "SK-MEL-2 melanoma", "result": 57.9, "unit": "%"}, {"measurement": "growth", "setting": "EKVX NSCLC", "result": 30.3, "unit": "%"}, {"measurement": "growth", "setting": "UO-31 renal", "result": "-83.7% (active)"}, {"measurement": "growth", "setting": "TK-10 renal", "result": "6.85% (active)"}, {"measurement": "growth", "setting": "ACHN renal", "result": "-52.8% (active)"}, {"measurement": "growth", "setting": "A498 renal", "result": 41, "unit": "%"}, {"measurement": "growth", "setting": "CCRF-CEM leukemia", "result": "6.67% (active)"}, {"measurement": "growth", "setting": "MOLT-4 leukemia", "result": "1.79% (active)"}, {"measurement": "growth", "setting": "SR leukemia", "result": "0.101% (active)"}]}
{"compound": "C#C[C@@]1(O)[C@@H](CO)O[C@@H](n2cc(I)c3c(N)ncnc32)[C@@H]1O", "values": [{"measurement": "growth", "setting": "SK-MEL-2 melanoma", "result": "-27.6% (active)"}, {"measurement": "growth", "setting": "EKVX NSCLC", "result": "-19.2% (active)"}, {"measurement": "growth", "setting": "UO-31 renal", "result": "-14.8% (active)"}, {"measurement": "growth", "setting": "TK-10 renal", "result": 23.4, "unit": "%"}, {"measurement": "growth", "setting": "ACHN renal", "result": "5.08% (active)"}, {"measurement": "growth", "setting": "A498 renal", "result": "-86.5% (active)"}, {"measurement": "growth", "setting": "CCRF-CEM leukemia", "result": "6.77% (active)"}, {"measurement": "growth", "setting": "SR leukemia", "result": "-1.14% (active)"}]}
{"compound": "CC1CCN(CCCCCOc2ccc3oc4ccccc4c(=O)c3c2)CC1", "values": [{"measurement": "growth", "setting": "SK-MEL-2 melanoma", "result": 102, "unit": "%"}, {"measurement": "growth", "setting": "EKVX NSCLC", "result": 89, "unit": "%"}, {"measurement": "growth", "setting": "UO-31 renal", "result": 63.1, "unit": "%"}, {"measurement": "growth", "setting": "TK-10 renal", "result": 71.4, "unit": "%"}, {"measurement": "growth", "setting": "A498 renal", "result": 74.4, "unit": "%"}, {"measurement": "growth", "setting": "CCRF-CEM leukemia", "result": 77.1, "unit": "%"}, {"measurement": "growth", "setting": "MOLT-4 leukemia", "result": 53.2, "unit": "%"}, {"measurement": "growth", "setting": "SR leukemia", "result": 47.5, "unit": "%"}]}
{"compound": "CC(=O)OCC1OC(OC2C(COC(C)=O)OC(OCCC[S-])C(OC(C)=O)C2OC(C)=O)C(OC(C)=O)C(OC(C)=O)C1OC(C)=O.[Au+].c1ccc(CN2[CH-]N(Cc3ccccc3)C(c3ccccc3)=C2c2ccccc2)cc1", "note": "(stereo not drawn)", "values": [{"measurement": "growth", "setting": "SK-MEL-2 melanoma", "result": 13.4, "unit": "%"}, {"measurement": "growth", "setting": "SN12C renal", "result": "9.26% (active)"}, {"measurement": "growth", "setting": "UO-31 renal", "result": "9.47% (active)"}, {"measurement": "growth", "setting": "TK-10 renal", "result": 38.5, "unit": "%"}, {"measurement": "growth", "setting": "ACHN renal", "result": 15.1, "unit": "%"}, {"measurement": "growth", "setting": "A498 renal", "result": "-1.67% (active)"}, {"measurement": "growth", "setting": "CCRF-CEM leukemia", "result": 11.5, "unit": "%"}, {"measurement": "growth", "setting": "MOLT-4 leukemia", "result": 15.3, "unit": "%"}]}
{"compound": "O=c1cc(/C=N\\Nc2nc(-c3ccc(Cl)cc3Cl)cs2)c2cc(Cl)ccc2o1", "values": [{"measurement": "growth", "setting": "SK-MEL-2 melanoma", "result": 92.9, "unit": "%"}, {"measurement": "growth", "setting": "EKVX NSCLC", "result": 79.3, "unit": "%"}, {"measurement": "growth", "setting": "UO-31 renal", "result": 70.4, "unit": "%"}, {"measurement": "growth", "setting": "TK-10 renal", "result": 120, "unit": "%"}, {"measurement": "growth", "setting": "ACHN renal", "result": 97.7, "unit": "%"}, {"measurement": "growth", "setting": "A498 renal", "result": 101, "unit": "%"}, {"measurement": "growth", "setting": "CCRF-CEM leukemia", "result": 97.3, "unit": "%"}, {"measurement": "growth", "setting": "MOLT-4 leukemia", "result": 98.1, "unit": "%"}, {"measurement": "growth", "setting": "SR leukemia", "result": 80.7, "unit": "%"}]}
{"compound": "COC(=O)c1ccc2c(c1)n(Cc1ccc3ccccc3c1)c[n+]2Cc1ccc2ccccc2c1", "values": [{"measurement": "growth", "setting": "SK-MEL-2 melanoma", "result": "5.59% (active)"}, {"measurement": "growth", "setting": "EKVX NSCLC", "result": 71, "unit": "%"}, {"measurement": "growth", "setting": "UO-31 renal", "result": 83.6, "unit": "%"}, {"measurement": "growth", "setting": "TK-10 renal", "result": 49.1, "unit": "%"}, {"measurement": "growth", "setting": "ACHN renal", "result": 99, "unit": "%"}, {"measurement": "growth", "setting": "A498 renal", "result": 80.5, "unit": "%"}, {"measurement": "growth", "setting": "CCRF-CEM leukemia", "result": 27.5, "unit": "%"}, {"measurement": "growth", "setting": "MOLT-4 leukemia", "result": 29.2, "unit": "%"}, {"measurement": "growth", "setting": "SR leukemia", "result": "-37.1% (active)"}]}
{"compound": "Cc1cc(C)nc(NS(=O)(=O)c2ccc(Nc3ccc4c5c(n(CCCN(C)C)c(=O)c4c3)-c3ccccc3C5=O)cc2)n1", "values": [{"measurement": "growth", "setting": "SK-MEL-2 melanoma", "result": 108, "unit": "%"}, {"measurement": "growth", "setting": "EKVX NSCLC", "result": 90.5, "unit": "%"}, {"measurement": "growth", "setting": "UO-31 renal", "result": 88.9, "unit": "%"}, {"measurement": "growth", "setting": "TK-10 renal", "result": 87.9, "unit": "%"}, {"measurement": "growth", "setting": "ACHN renal", "result": 89.7, "unit": "%"}, {"measurement": "growth", "setting": "A498 renal", "result": 90.7, "unit": "%"}, {"measurement": "growth", "setting": "CCRF-CEM leukemia", "result": 42.2, "unit": "%"}, {"measurement": "growth", "setting": "MOLT-4 leukemia", "result": 15.2, "unit": "%"}, {"measurement": "growth", "setting": "SR leukemia", "result": 23.4, "unit": "%"}]}
